# Compound activity: PubChem, Broad Institute
# Only some compounds are listed: those with a hit (about 2.7% of all), similar ones and a draw of the others.
# EWS-Fli inh: inhibitors of EWS/Fli oncoprotein transcriptional activity; A673 NR0B1-luciferase reporter, viability-normalised; inhibition, % at 12.6 µM; hit rate 0.67% among 350,000; AID 651661;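 active means mean inhibition of at least 50% after viability correction, with every replicate also passing that limit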;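 further: firefly luciferase signal divided by Alamar Blue viability fluorescence both relative to DMSO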
# CFTR F508del cor: correctors of CFTR F508del function in bronchial epithelial cells; CFBE cells, YFP halide quenching; stimulated with forskolin plus potentiator P3; % fluorescence drop versus neutral controls; activity (quench increase), % at 7.58 µM; hit rate 0.36% among 350,000; AID 720511;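 active means mean added fluorescence quench of at least 8% versus neutral control, with both replicates also reaching 8%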;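 further: cells transiently co-express mutant CFTR-F508del with the halide-sensitive YFP; corrector assay measuring rescue of mutant channel to the surface after 24 h compound exposure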
# HIV Env fusion: inhibitors of HIV Env-mediated cell fusion; HeLa-JRFL Env/CEM21 cell fusion, luciferase; inhibition, % at 12.3 µM; hit rate 1.1% among 360,000;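 active means mean replicate inhibition score of at least 50 and every replicate individually at or above 50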
# PAX8 reporter: PAX8 transcriptional activity inhibition; RMG-I TPO-luciferase reporter, SteadyGlo, 24 h; inhibition, % at 12.6 µM; hit rate 1.2% among 360,000; AID 652154;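 active means mean replicate inhibition at least 60% with every replicate also reaching 60%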;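 further: luciferase light reporting Pax8 driven TPO promoter activity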
# INS-1E GSIS act: GLuc luminescence reporter in INS-1E cells, primary screen for activators of glucose-dependent secretion of insulin; INS-1E GLuc reporter insulin secretion, 2-3 h; AID 743287; hit rate 0.61% among 370,000; activation, % at 16.6 µM;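 active means lowest replicate activation of at least 40%, so every replicate reaches that level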
# PGC1a acetyl inh: lowers PGC1a acetylation signal in U2OS cells | AlphaScreen anti-acetyl-lysine; with virally co-expressed GCN5 acetyltransferase | inhibition, % at 15.6 µM | hit rate 0.17% among 350,000 | AID 651687;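 active means every replicate shows inhibition of at least 40%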
# Numbers stand for hits; 0 = inactive; ? = inconclusive; - = not tested or not shown; ! = not active in a repeat; [ ] = another dose, or the depositor's remark.
SMILES,EWS-Fli inh,CFTR F508del cor,HIV Env fusion,PAX8 reporter,INS-1E GSIS act,PGC1a acetyl inh
COc1ccccc1-c1nnc(NC(=O)CCS(=O)(=O)c2ccc(F)cc2)o1,0,-,0,74,-,0
COC(=O)c1cc2c(=O)c3ccccc3oc2nc1C,0,0,0,0,0,0
C[C@H](CO)N1C[C@H](C)[C@@H](CN(C)Cc2ccc(C(=O)O)cc2)Oc2ccc(NC(=O)Nc3cccc4ccccc34)cc2CC1=O,0,0,-,0,0,0
Cc1cccc(S(=O)(=O)N2C[C@@H](O)COC[C@H]3O[C@@H](CC(=O)N4CCN(C)CC4)CC[C@@H]32)c1,0,0,-,0,0,0
CCc1nc(N2CCCCC2)c2oc3ccccc3c2n1,-,-,69,-,-,0
C[C@H](C(=O)N(C)C[C@H]1OCc2ccccc2-c2ccccc2C(=O)N([C@@H](C)CO)C[C@H]1C)c1ccccc1,0,0,0,0,0,0
COCCNC(=O)/C(C#N)=C/c1ccc(O)c([N+](=O)[O-])c1,0,0,0,0,0,-
CN(C)C(=O)c1cccc(-c2ccc(C3[C@@H]4CN(C(=O)c5ccccn5)C[C@H]3N4)cc2)c1 (stereo partly specified),58!,0,-,0,0,0
Cc1noc(C)c1S(=O)(=O)Nc1ccc2c(c1)C(=O)N([C@@H](C)CO)C[C@H](C)[C@@H](CN(C)C(=O)Nc1ccc(C(F)(F)F)cc1)OCCCC[C@@H](C)O2,0,0,0,65,0,0
C[C@H]1CN([C@@H](C)CO)S(=O)(=O)c2ccc(/C=C/c3ccccc3)cc2O[C@H]1CN(C)Cc1ccccc1,0,8.0,-,0,-,0
C[C@@H]1CN([C@H](C)CO)C(=O)c2cc(NS(=O)(=O)c3ccccc3)ccc2O[C@@H](C)CCCCO[C@H]1CN(C)Cc1ccc(Cl)c(Cl)c1,0,0,0,94,0,0
C[C@@H]1CN([C@@H](C)CO)C(=O)c2cc(NC(=O)Nc3cccc4ccccc34)ccc2O[C@@H]1CN(C)S(=O)(=O)c1cn(C)cn1,0,0,-,-,0,0
CCOC(=O)c1c(NC(=O)CSc2nnnn2C)sc(C)c1-c1ccc(C)cc1,-,-,81,-,0,0
Cc1ccccc1-c1ccc(C2[C@@H]3CN(S(=O)(=O)c4ccccc4C)C[C@H]2N3)cc1 (stereo partly specified),0,0,-,0,179!,0
CCN1/C(=C/c2ccc3cc(C)ccc3[n+]2CC)Sc2ccc3sccc3c21,-,-,-,-,-,0
FC(F)Oc1ccc(C2=Nn3c(nnc3-c3ccccc3Cl)SC2)cc1OCC1CC1,0,0,0,0,0,0
CC(=O)NC[C@@H]1[C@@H](c2ccccc2)[C@H](CO)N1C(=O)Cc1cccnc1,0,0,-,0,0,0
COc1ccc2c(c1)sc(N)[n+]2Cc1cc(C)cc2cccnc12,0,11,0,0,0,-
COc1ccccc1NS(=O)(=O)c1ccc(C)c(C(=O)Nc2cc(C)on2)c1,0,8.8,0,0,0,0
COc1cc(C(=O)NC(=S)N(C)Cc2ccccc2)cc(OC)c1OC,0,0,0,0,0,0
CC(C)(c1ccccc1)c1ccc(OCC(O)CNC2CCN(Cc3ccccc3)CC2)cc1 (stereo unspecified),0,0,0,80,666,0
CCn1c(O)c(N=NC(=O)CNC(=O)c2ccco2)c2ccccc21,0,0,0,0,0,-
CC=Cc1ccc2n(c1=O)C[C@H]1[C@H](CO)[C@@H](C(=O)N3CCC(Cc4ccccc4)CC3)N(C)[C@@H]21 (mixture of isomers),0,-,0,-,0,-
CCOC(=O)C(C)(C)N(Cc1ccc(C)cc1)S(=O)(=O)c1ccc(Cl)c([N+](=O)[O-])c1,73,-,0,0,-,-
C[C@H]1CCCCO[C@H](CN(C)Cc2ccc(Cl)c(Cl)c2)[C@@H](C)CN([C@@H](C)CO)C(=O)c2cc(NC(=O)Nc3ccc(C(F)(F)F)cc3)ccc2O1,0,0,0,78,0,0
SMILES,EWS-Fli inh,CFTR F508del cor,HIV Env fusion,PAX8 reporter,INS-1E GSIS act,PGC1a acetyl inh
O=C(NCC[C@@H]1CC[C@H](NS(=O)(=O)c2cccc(F)c2)[C@@H](CO)O1)C1CCCC1,0,0,0,0,0,0
CC(C)C[C@H]1CNC(=S)N1CC1CCCN1C[C@H](Cc1ccc(O)cc1)N1C[C@H](Cc2ccccc2)N(CC2CCCCCC2)C1=S (stereo partly specified),0,0,58,0,0,0
COCC(=O)N(C)C[C@@H]1Oc2cc(C#CCN(C)C)ccc2S(=O)(=O)N([C@H](C)CO)C[C@H]1C,0,0,0,-,0,0
COc1ccc(-c2ccc3n(c2=O)C[C@@H]2N[C@H]3[C@H](C(=O)N3CCCCC3)[C@H]2CO)cc1,0,0,0,0,0,0
Cc1cc2nncn2c2ccccc12,-,-,0,0,-,0
COC1=CC(=O)c2c(ccc3ncnc(N)c23)C1=O,0,0,76,104,-,66
O=C(NCc1cccnc1)Nc1ccc(Cl)cc1Cl,0,0,57,0,0,0
COCC#Cc1cnc2c(c1)C(=O)N([C@@H](C)CO)C[C@H](C)[C@@H](CN(C)C(=O)C1CC1)O2,0,0,0,-,0,0
C[C@H](CO)N1C[C@H](C)[C@@H](CN(C)Cc2ccncc2)Oc2ccc(NS(C)(=O)=O)cc2C1=O,0,0,0,0,0,0
C[C@@H]1CN([C@@H](C)CO)C(=O)c2cc(/C=C/c3ccccc3)cnc2O[C@@H]1CN(C)C(=O)c1ccc(F)cc1,0,0,0,-,0,0
CCCc1nc2c(=O)n(C)c(=O)nc-2n(C)n1,0,0,69,104,0,75
Oc1ccc2ccccc2c1C=NNc1ccccn1,0,9.7,0,0,0,-
O=C(OCc1cnc(Cl)s1)c1cccs1,0,0,0,0,0,94.3
CN1C(=O)c2cc(NC(=O)c3cscn3)ccc2OC[C@H]2O[C@H](CC(=O)NCc3ccc(Cl)c(Cl)c3)CC[C@H]21,0,0,68[16.7 µM],0,0,0
CC(C)CC#Cc1ccc2c(c1)O[C@@H](CN(C)Cc1ccncc1)[C@H](C)CN([C@@H](C)CO)S2(=O)=O,0,0,0,87.3,0,0
C[C@H]1CN([C@@H](C)CO)S(=O)(=O)c2ccc(/C=C/c3ccccc3)cc2O[C@@H]1CN(C)C(=O)NC1CCCCC1,0,0,-,0,0,0
COc1ccc(CN(C)C[C@@H]2Oc3c(NS(=O)(=O)c4ccc(C)cc4)cccc3C(=O)N([C@@H](C)CO)C[C@H]2C)cc1,0,0,-,0,0,0
COc1ccc([Si](C)(C)[C@@H]2[C@@H](CCn3cc([C@H](O)c4ccccc4)nn3)O[C@]3(C(=O)N(c4ccccc4)c4ccccc43)[C@H]2C)cc1,0,?,0,0,-,0
C[C@H](CO)N1C[C@H](C)[C@@H](CN(C)C(=O)Nc2ccccc2)OCCCC[C@H](C)Oc2ccc(NC(=O)c3ccccc3)cc2C1=O,0,0,0,0,0,0
COc1ccc([Si](C)(C)[C@H]2[C@H](CCO)O[C@@]3(C(=O)N(Cc4ccccc4)c4ccc(N5CCOC5=O)cc43)[C@@H]2C)cc1,0,0,0,0,-,0
N#Cc1c(C(F)(F)F)cc(-c2cccs2)nc1SCc1cccnc1,-,-,0,-,-,0
